# HT1080-NT tox = kills 2HG-producing HT-1080-NT fibrosarcoma cells. actives 1.6% (n = 360,000). Potency, µM (series often up to 46.1 µM), for inactives: top-dose activity, negative = less viability, most hits filed as cytotoxic. HT-1080-NT fibrosarcoma viability, CellTiter-Glo ATP luminescence, 48 h;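 also: NT is the 2HG producing partner of a matched IDH1 knockdown line; 0% = DMSO-treated cells and -100% = media-only wells without cells; nearly all actives have a fitted effect of over 55% in size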
#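 Fibrosarcoma NT cells, 750 per well in 5% FBS RPMI, were exposed to compound for 48 hours. Viability: CellTiter-Glo luminescence.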
# TGFb SMAD3 inh = inhibitors of TGF-b signaling | AID 588855 | actives 1.2% (n = 410,000) | HepG2 CAGA-GFP TGF-b/SMAD3 reporter, GFP fluorescence, 18 h; TGF-beta stimulated, 500 pg/mL final | Potency, µM (titrated, usually from 46.1 µM), for the others: at the highest dose activity, negative = inhibition, actives largely listed as inhibitors; also: % is scaled to controls: 0 for no effect and ±100 for the full control effect; nearly all actives have a fitted effect of over 65% in size
#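 Inhibition was scored as loss of TGF-beta-induced (500 pg/mL final, 18 hours, 37 degrees C) GFP in HEPG2 cells carrying a CAGA-GFP reporter, in DMEM with 1% FBS. Well GFP was summed per cell; Activity was normalised to unstimulated and stimulated DMSO wells, then concentration-response fitting.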
# ATXN viability = viability counter-screen for ATXN expression inhibitors; S2 cells (HEK-293 line with an ATXN2-luciferase reporter) viability, CellTiter-Fluor protease fluorescence, 24 h; Potency, µM (series often up to 56.7 µM), most hits filed as cytotoxic; actives 0.49% (n = 400,000); also: nearly all actives have a fitted effect of over 40% in size
# HT1080 IDH1KD tx = kills HT-1080 cells with IDH1 knockdown. HT-1080 IDH1 knockdown viability, ATP luminescence, 48 h. Potency, µM (doses to about 46.1 µM), inactives show at the highest dose activity, negative = toxicity, most hits filed as cytotoxic. actives 2% (n = 360,000). AID 686971;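 also: 0% = DMSO wells and -100% = cell-free medium wells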
#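 Cytotoxicity counter-line: IDH1KD HT-1080, 48 h, CellTiter-Glo. Curves classed by r2, magnitude and activity.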
# ATXN2 expr inh = reduces ATXN2 reporter expression in HEK-293 cells. actives 0.72% (n = 360,000). AID 1745845. Potency, µM (titrated, usually from 57 µM), for the others: at the highest dose activity change, negative = inhibition, usual class: inhibitors. HEK-293 ATXN2-luciferase reporter, luminescence, 24 h; also: % is scaled to controls: 0 for no effect and ±100 for the full control effect; nearly all actives have a fitted effect of over 55% in size
#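 ATXN2-luciferase reporter cells (luciferase flanked by upstream and downstream ATXN2 gene portions) were treated 24 h at 37 °C with compounds at up to 57 uM. SteadyGlo luminescence gave expression; GF-AFC fluorescence gave viability.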
# HepG2 tox = counter-screen for TGF-b inhibitors: cytotoxicity in HepG2 cells. HepG2 CAGA-GFP viability, ATP luminescence, 18 h. Potency, µM (top dose mostly 46.1 µM), for the others: top-dose activity change, negative = cytotoxicity, usual class: cytotoxic. actives 0.76% (n = 410,000)
#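 HepG2 CAGA-GFP cells (1000/well, DMEM with 1% FBS) received compound, then TGF-beta at 500 pg/mL final, and were incubated 18 hours at 37 degrees C. Viability was read by CellTiter-Glo luminescence. Media-only wells were set as complete cell-killing and DMSO as no toxicity.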
# * hit, by the source's call; i = inactive; ? = inconclusive; . = no result shown; [ ] = remark or other dose. An excerpt weighted towards active compounds, which were near 3.8% of everything screened. Calls follow the shape of the dose curve; as a rule, active = well fitted curve in the direction sought with a large enough effect; inconclusive = small, poorly fitted or top-dose-only effect, or another doubt; inactive = no such curve, though single readings can be large; an effect the other way counts as inactive or inconclusive. Potency is read from the fitted curve at half-maximal effect.
SMILES,HT1080-NT tox,TGFb SMAD3 inh,ATXN viability,HT1080 IDH1KD tx,ATXN2 expr inh,HepG2 tox
CCN(CCCNC(=O)CN1N=C(c2ccc(OC)cc2)CCC1=O)c1cccc(C)c1,.,?,.,.,.,-27%
CC(=O)N(Cc1ccc(F)cc1)C1=C(NCCc2ccccc2)C(=O)c2ccccc2C1=O,5.8µM*,?,28µM*,5.2µM*,13µM*,4µM*
O=C(O)CNC(=O)[C@@H](CS)Cc1ccccc1,.,.,i,.,.,.
CCn1nc(C)c2c(-c3ccccc3)cc(=O)n(C(C)C(=O)NCCc3ccc(Cl)cc3)c21 (stereo not given),.,0%,?,.,?,-1%
Cc1ccccc1-c1noc(-c2ccc(N3CCC(C)CC3)c([N+](=O)[O-])c2)n1,.,-19%,i,.,16%,-25%
COc1ccc(CN(C(=S)Nc2ccccc2)C2CC(=O)N(c3ccc(Cl)cc3)C2=O)cc1 (stereo not given),12µM*,?,i,?,-17%,1%
O=Cc1ccc(-c2cccs2)s1,-5%,5.6µM*,i,-8%,?,-10%
CN(C)CCNC(=O)/C(=C/c1ccc(-c2ccc(Cl)cc2)o1)NC(=O)c1ccccc1,-13%,?,i,-23%,-18%,16µM*
CCOc1ccc(NC(=O)c2cc(S(=O)(=O)N3CCc4ccccc43)ccc2F)cc1,.,-14%,.,.,.,-11%
C[C@H](CO)N1C[C@H](C)[C@H](CN(C)Cc2ccc(-c3ccccc3)cc2)Oc2ccc(NS(=O)(=O)c3ccccc3)cc2CC1=O,?,?,?,?,?,11µM*
COc1cccc(NC(=O)CCc2nnc3n(CC(C)C)c(=O)c4ccccc4n23)c1,.,0%,.,.,.,-5%
Cc1ccc(CNc2nc(-c3ccco3)nn2C(=O)c2ccccc2[N+](=O)[O-])cc1,.,-1%,i,.,6%,-10%
Cc1ccccc1NC(=O)c1ccc(F)c(S(=O)(=O)N(C)C2CCCCC2)c1,.,-22%,.,.,.,-19%
COC(=O)CCCn1c(-c2ccc(C)cc2)c(C)n2c3c(=O)n(C)c(=O)n(C)c3nc12,.,1%,i,.,5%,-1%
CCOC(=O)c1sc(NC(=O)c2cc(-c3ccccc3)nc3ccccc23)c(C#N)c1C,2.9µM*,?,?,5.2µM*,?,-4%
CCCCOc1ccc(C(=O)NCCc2csc3nc(-c4ccccc4F)nn23)cc1,.,-7%,i,.,0%,-16%
CC(C)S(=O)(=O)c1oc(-c2cccs2)nc1S(=O)(=O)c1ccc(F)cc1,.,2.5µM*,.,.,.,3.5µM*
CCOc1ccc(Cc2nc(C)c(CC(=O)N3CCCCC3)c(=O)[nH]2)cc1,3%,-2%,i,16%,1%,-7%
Oc1cccc(Nc2c3ccccc3nc3ccccc23)c1,?,?,.,?,.,-43%
COC(=O)[C@@H]1[C@H]2SC(C)(C)[C@H](C(=O)OC)N2C(=O)N1Cc1cc2ccccc2n1S(=O)(=O)c1ccccc1,.,1%,.,.,.,4%
Cc1ccc(NC2=NC3(CCCCC3)N=C(N)N2)c(C)c1,?,17%,i,11µM*,3%,-19%
CCOc1ccc(/C=C/c2ccc3ccccc3n2)cc1OCC,.,-2%,.,.,.,-9%
CC(C)(C)C(=O)Nc1ccc(NC(=O)c2ccco2)nc1,4%,14%,i,1%,0.89µM*,-10%
O=c1c2ccccc2nc(/C=C/c2cc(Br)ccc2O)n1CCO,-13%,?,i,-17%,.,13µM*
Cc1csc(NC(=O)CSc2nc3[nH]c(=O)cc(O)c3s2)n1,5.8µM*,?,?,5.2µM*,-30%,24%
CC1(Cc2ccc(OC(F)(F)F)cc2)C(=O)Nc2ccc(S(=O)(=O)NC3CCCCC3)cc21 (stereo not given),13µM*,?,?,12µM*,?,11µM*
Cc1cc(N2CCN(C)CC2)nc2ccc(NC(=O)Nc3ccccc3Cl)cc12,.,40%,i,.,31%,-13%
COc1ccc(CNC(=S)Nc2ccc3nc(N4CCN(C)CC4)cc(C)c3c2)cc1,16µM*,?,i,?,-1%,-51%

# Source: PubChem (National Center for Advancing Translational Sciences (NCATS))
